The list is not random: actives were taken first. Their share in the collection is about 8.3%.
HCV inh – qHTS Assay for Inhibitors of Hepatitis C Virus (HCV); Potency, µM (titrated, usually from 41.8 µM), for the others: at the highest dose activity change, negative = inhibition, usual class: inhibitors; AID 651820, 2012; Huh7.5.1 HCVcc-Cre infection, luciferase reporter, 44 h; 340,000 tested, 3.4% active; further: potency means the concentration at half of the fitted maximal effect
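Cells (1,000/well) were plated 4 h before compound, then infected with HCVcc-Cre virus (~0.5 moi). After 44 h further culture, infection was read as luciferase luminescence following a 15 min substrate incubation at room temperature.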
FMDV antiviral – High Throughput Screening for Foot and Mouth Disease Virus Antivirals | FMDV antiviral cell-based qHTS | 410,000 tested, 1.2% active | Potency, µM (top dose mostly 57.9 µM), for the others: at the top dose activity change, negative = inhibition, usual class: inhibitors; calls by dose curve; tested in HEK293T cells; further: read-out not given here; potency means the concentration at half of the fitted maximal effect; nearly all actives have a fitted effect of over 45% in size
MARV entry inh – qHTS for inhibitors of binding or entry into cells for Marburg Virus | Marburg virus pseudotyped entry inhibition, cell reporter | Potency, µM (top dose mostly 37.8 µM), inactives show at the highest dose activity change, negative = inhibition, most hits filed as inhibitors | 300,000 tested, 1.8% active; calls by dose curve; tested in HEK293 cells; further: potency means the concentration at half of the fitted maximal effect
FBPA Giardia inh – qHTS Assay for Inhibitors of Fructose-1,6-bisphosphate Aldolase from Giardia Lamblia | A8B2U2 | purified Giardia FBPA | Potency, µM (doses to about 59.6 µM), without a hit: at the top dose activity, negative = inhibition, hits mostly inhibitors | 290,000 tested, 0.71% active; further: potency means the concentration at half of the fitted maximal effect; nearly all actives have a fitted effect of over 55% in size
Target sequence (A8B2U2 whole entry, looked up): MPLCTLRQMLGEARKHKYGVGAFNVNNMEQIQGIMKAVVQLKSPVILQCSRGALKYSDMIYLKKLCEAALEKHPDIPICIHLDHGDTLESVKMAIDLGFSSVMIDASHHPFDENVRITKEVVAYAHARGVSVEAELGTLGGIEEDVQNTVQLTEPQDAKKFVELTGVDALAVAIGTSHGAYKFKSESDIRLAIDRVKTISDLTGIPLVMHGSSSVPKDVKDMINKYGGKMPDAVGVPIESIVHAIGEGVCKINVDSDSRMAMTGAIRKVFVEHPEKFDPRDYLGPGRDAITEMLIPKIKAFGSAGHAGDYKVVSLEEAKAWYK
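Giardia FBPA (40 nM reagent) was preincubated 10 min at RT with compound (up to 57.5 uM final), then substrate plus GAPDH/TPI/NAD/arsenate coupling system with diaphorase/resazurin was added; resorufin fluorescence (525/598 nm) was read after 20 min.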
HCMV inh – qHTS Assay for inhibitors of the human cytomegalovirus (HCMV); AID 1259415, 2018; activity change, negative = inhibition, % at 57.5 µM; 410,000 tested, 4.5% active; HFF cells, HCMV-luciferase reporter, 72 h; stronger effect = lower value; in the data active means activity change below about -60%; inconclusive means no clear call, values can overlap the other calls; inactive means above about -39%
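Two compound doses tested in HFFs infected with HCMV-luciferase, MOI 1 PFU/cell, 72 h at 37C. Lysate luminescence read with OneGlo; data normalized against buffer-only and 10uM Salinomycin inhibitor controls.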
LASV entry inh – qHTS for Inhibitors of binding or entry into cells for Lassa Virus; Lassa virus pseudotype entry inhibition, cell reporter; Potency, µM (series often up to 37.9 µM), for inactives: top-dose activity change, negative = inhibition, most hits filed as inhibitors; 300,000 tested, 1.2% active; AID 540256, 2011; calls by dose curve; tested in HEK293 cells; further: potency means the concentration at half of the fitted maximal effect; nearly all actives have a fitted effect of over 50% in size
Active calls of the source: *; ? = inconclusive; · = not tested or not shown; + = active, no number; [ ] = another dose, or the depositor's remark. Unless noted, the call rests on the fitted dose curve; in most records, active means well fitted curve in the direction sought with a large enough effect; inconclusive means small, poorly fitted or top-dose-only effect, or another doubt; inactive means no such curve, though single readings can be large; an effect the other way counts as inactive or inconclusive. On the % scale 0 is the no-effect control and ±100 the full control effect.

SMILES	HCV inh	FMDV antiviral	MARV entry inh	FBPA Giardia inh	HCMV inh	LASV entry inh
O=C(Nc1cccc(S(=O)(=O)N2CCCCC2)c1)c1ccc2c(=O)n3c(nc2c1)CCCCC3	6.3µM*	3.2µM*	3.2µM*	-17%	-88*	?
Cc1ccc(C(=O)N2CCSC2=S)cc1	-1%	-22%	?	0%	22	?
O=[N+]([O-])c1ccc(NC(=S)NCCc2ccc(F)cc2)cc1	?	-16%	?	-4%	-98*	?
CCC1(c2ccc(O)cc2)NC(=O)NC1=O (stereo unspecified)	·	·	·	0%	·	·
COc1ccc(Cl)cc1NC(=O)c1cc(C)no1	10µM*	-1%	5%[46.1 µM]	5%	56	5%[46.1 µM]
CC1CCN(c2nc3c(c(=O)n(C)c(=O)n3C)n2Cc2ccccc2)CC1	?	·	-23%	0%	-31	7.3µM*
O=C(CSc1nc(-c2ccc(F)cc2)[nH]c1-c1ccc(F)cc1)Nc1ccc2c(c1)OCCO2	·	?	?	·	-75*	?
Cc1cccc(CN2CCN(Cc3ccc(Cl)cc3)CC2)c1	6.3µM*	?	?	-29%	4	?
COc1cccc(NC(=O)NC2(C(F)(F)F)Oc3ccccc3O2)c1	?	-20%	8.2µM*	-2%	30	-19%
COCCN(CCOC)c1ncnc2c1c(-c1ccccc1)cn2-c1ccc(C)c(Cl)c1	·	-28%	·	·	?	-3%[46.1 µM]
O=C(c1ccc(COc2ccc(F)cc2)o1)n1cccn1	19%	7%	17%	0%	-104*	14%
O=C1CN(C(=O)COc2ccccc2)C(c2ccc(F)cc2)c2cc(Br)ccc2N1 (stereo unspecified)	·	-19%	?	·	3	-20%[46.1 µM]
Cc1cc(N2CCCC2=O)cc(C)c1S(=O)(=O)NCCOc1ccccc1	?	·	-25%	-1%	-77*	-1%
CC[C@H]1OC(=O)[C@H](C)C(=O)[C@H](C)[C@@H](O[C@@H]2O[C@H](C)C[C@H](N(C)C)[C@H]2O)[C@](C)(OC)C[C@@H](C)C(=O)[C@H](C)[C@H]2N(CCCCn3cnc(-c4cccnc4)c3)C(=O)O[C@]12C	·	-10%	·	·	·	·
O=c1c(C=NCCN2CCNCC2)c(O)n(C2CCCCC2)c(=O)n1C1CCCCC1	?	-17%	21µM*	0%	·	17%[14.3 µM]
C/C(=N\NC(=O)c1ccccc1NC(=O)c1ccc(Cl)cc1)c1ccncc1	-23%	3.2µM*	?	-10%	-28	?
O=C(Nc1ccn(Cc2c(F)c(F)cc(F)c2F)n1)c1ccc(COc2ccc(Cl)cc2Cl)o1	13µM*	?	?	-4%	-38	?
Cc1cc(O)c(C(c2ccccc2)N2CCN(c3ccccc3)CC2)c(=O)n1Cc1ccco1 (stereo unspecified)	·	-25%	·	·	-5	11%[46.1 µM]
Cc1nn(C)c(Cl)c1NC(=O)OCc1ccc(Cl)cc1Cl	10µM*	?	?	-1%	-96*	-25%
COc1cccc(CNC(=O)c2[nH]c3cc(C)ccc3c2Sc2ccccc2)c1	·	6%	-23%[46.1 µM]	·	-63*	-8%[46.1 µM]
Clc1ccc(-c2csc(N3CCOCC3)n2)cc1	-9%	18%	?	-3%	0	?
COc1ccc(NC(=O)N2CCc3c(sc4c3CCCC4)C2c2ccccc2OC)cc1 (stereo unspecified)	·	-6%	·	·	-28	-2%[46.1 µM]
Cc1cc(C)c2c(CC(=O)N3CCN(c4cccc(Cl)c4)CC3)coc2c1	·	-12%	?	·	-8	-3%[46.1 µM]
CCCCNc1nc(=S)n(-c2ccccc2)c(C)c1C(C)=O	?	-18%	?	-5%	-99*	-22%[46.1 µM]
CCCC(c1nnnn1Cc1ccc(F)cc1)N1CCN(C2CCCCC2)CC1 (stereo unspecified)	-12%	-22%	8.9µM*	0%	-12	-6%
SMILES	HCV inh	FMDV antiviral	MARV entry inh	FBPA Giardia inh	HCMV inh	LASV entry inh
CC(C)c1nc2sc3c(N4CCCCC4)ncnc3c2c2c1CCCC2	·	-11%	-7%[46.1 µM]	·	7	15%[46.1 µM]
COc1ccc(-c2nc3cc(NC(=O)CSc4ccc(C)cc4)ccc3o2)cc1	·	19%	?	·	78	?
O=c1cc(Cl)c(-c2ccccc2)nn1Cc1ccc(Cl)cc1	3%	-14%	-1%	0%	-64*	-24%
CCOC(=O)c1c(-c2ccccc2)csc1NC(=O)CSc1nncs1	?	?	?	-8%	0	?
CCOc1ccc(C(=O)Nc2cccc(-c3nc4cc(Cl)cc(Cl)c4o3)c2)cc1	·	-21%	·	·	29	-4%[46.1 µM]
O=c1c2cnn(-c3ccccc3)c2nc(-c2ccco2)n1-c1ccccc1	13µM*	14µM*	?	22%	-71*	?
CN1CCCN(c2ncnc3scc(-c4ccc(F)cc4)c23)CC1	?	-2%	·	-3%	-24	·
CN1CCN(c2ccc(Nc3cc4c(cn3)cc(-c3cccc(F)c3)n4C)cc2)CC1	·	·	·	·	-21	·
c1ccc(CNCCCNCCCCNCCCNCc2ccccc2)cc1	?	-9%	?	·	-97*	?
CCOc1ccc(CNC(=O)c2cnc3sc(N4CCOCC4)nn3c2=O)cc1OC	·	-9%	·	·	-33	3%[46.1 µM]
CCOC(=O)[C@]12Cc3cc(Cl)ccc3[C@H]1N(CC(=O)OC)C(=O)c1ccccc12	·	10µM*	·	·	·	·
Cc1cc(N)c2ccccc2[n+]1CCCCCCCCCCCCCC[n+]1c(C)cc(N)c2ccccc21	·	·	8.9µM*	-15%	·	·
CN(C)C(=O)c1ccc(-c2nc(NCc3cccnc3)c3ccccc3n2)cc1	·	72%	·	-1%	·	·
COC(=O)[C@@]1(Cc2ccc(OC)cc2)[C@@H]2C(=CC(=O)[C@H]2CC(=O)C(=O)N2CCCC2)CN1C(=O)c1ccccc1	-11%	16µM*	?	-12%	·	?
COc1cc(OC)c2c(-c3ccccc3)cc(=O)oc2c1C(CC(=O)N1CCOCC1)c1ccc2c(c1)OCO2 (stereo unspecified)	?	38%	·	3%	-94*	·
CN(Cc1ccccc1C#N)S(=O)(=O)c1cccs1	-9%	-9%	2%[46.1 µM]	-19%	23	24%
CC[C@]1(c2ccccc2)NC(=O)NC1=O	·	·	·	-5%	·	·
COC(=O)c1ccc(C(/C=C/[C@@H](C)C(=O)NCCc2c[nH]c3ccccc23)NC(=O)OCc2ccccc2)cc1 (stereo partly specified)	·	·	·	-2%	·	·
COc1ccc(NC(=O)Cn2nnc(-c3ccccc3NS(=O)(=O)c3ccccc3)n2)cc1	-51%	?	8.9µM*	-27%	·	?
O=C1NC(=S)N/C1=C/c1cccc2ccccc12	-9%	48%	0%	15%	3	·
CCOC(=O)c1ccc(NC2SC(=O)N(Cc3cccc(C(=O)O)c3)C2=O)cc1 (stereo unspecified)	·	0%	12%[46.1 µM]	·	35	-18%[46.1 µM]

From PubChem
